Source: PubChem BioAssay (Tox21)
Results filed as inconclusive are left out. A call without a number means that no potency is given here. A number with no mark means an inactive call. The source made the active and inactive calls. The call rests on the fitted dose curve.

Each compound was assayed against Beta-2 adrenergic receptor (Homo sapiens) (UniProt P07550) (assay: Adrenergic beta2 receptor (ADRB2) small molecule antagonists, cell-based qHTS assay (AID 1963592; further: nearly all actives have a fitted effect of over 50% in size)). Settings: CHO-ADRB2 cells, isoproterenol-stimulated cAMP HTRF ratio, 0.5 h; series mostly up to 92.4 µM.
Beta-2 adrenergic receptor (Homo sapiens), sequence (P07550 whole entry, looked up): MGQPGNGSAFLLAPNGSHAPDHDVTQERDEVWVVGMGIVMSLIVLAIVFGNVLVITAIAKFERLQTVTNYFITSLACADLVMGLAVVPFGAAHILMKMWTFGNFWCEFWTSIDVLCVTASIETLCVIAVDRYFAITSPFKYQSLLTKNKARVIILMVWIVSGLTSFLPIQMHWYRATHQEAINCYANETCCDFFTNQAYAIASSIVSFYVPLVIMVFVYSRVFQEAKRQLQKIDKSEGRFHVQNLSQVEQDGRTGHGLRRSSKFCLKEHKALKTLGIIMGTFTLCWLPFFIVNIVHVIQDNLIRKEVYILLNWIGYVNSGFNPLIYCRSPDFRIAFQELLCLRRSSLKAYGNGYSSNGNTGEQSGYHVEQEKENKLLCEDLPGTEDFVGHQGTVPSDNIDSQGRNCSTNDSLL
Description: U.S. Tox21 Program National Center for Advancing Translational Sciences [NCATS] Division of Preclinical Innovation [DPI] U.S. Environmental Protection Agency [EPA] National Institutes of Environmental Health Sciences [NIEHS] National Toxicology Program [NTP] U.S. Food and Drug Administration [FDA] Tox21 Assay Overview: Beta adrenergic receptors (Beta-ARs) belong to the G-protein coupled receptor (GPCR) superfamily, includes three subtypes - beta1, beta2, and beta3. Beta1-AR is the predominant receptor subtype expressed in the heart, and beta2-AR is expressed in the kidney, lung, blood vessel and in the heart, and beta3 is found in the adipocytes. Beta1 and 2 ARs couple to Gs protein and elevate cyclic adenosine mono phosphate (cAMP), which activates protein kinase A and leads to the downstream signaling responsible for the physiological actions. Beta-AR agonists or antagonists are the most prescribed therapeutic agents for heart failure and asthma, and these were one of the first target receptors for the rational drug design. Tox21 10K compound library was screened using the cAMP-Gs dynamic assay (Cisbio Bioassays, Shelton, CT) to identify agonists/antagonists of the Gs-coupled human adrenergic, beta2 receptor (ADRB2) in the CHO-ADRB2 cell line (Codex BioSolutions, Inc. Gaithersburg, MD), which stably over-expresses ADRB2. The principle of cAMP-Gs dynamic assay is based on HTRF technology, which facilitates the fluorescence resonance energy transfer (FRET) between donor Europium cryptate and acceptor d2-labeled cAMP. The cAMP generated within cells competes with the red acceptor, d2-labled cAMP, for binding to the monoclonal anti-cAMP-cryptate (Europium donor). An increase in intracellular cAMP leads to the disruption of FRET signal, and the signal is inversely proportional to the cAMP concentration. Propranolol HCl (Sigma-Aldrich, St. Louis, MO) was used as a positive control in the screening.
Tox21 Assay Protocol Summary: CHO-ADRB2 cells were dispensed at 1,000/well in 4uL assay medium into white/solid 1536-well plates (Greiner Bio-One North America Inc., Monroe, NC) using a Multidrop Combi dispenser (ThermoFisher Scientific, Waltham, MA). The assay plates were incubated at 37C and 5% CO2 for an overnight (18-20hr). Then positive control and test compounds dissolved in DMSO were transferred to the assay plates at 23nL using a Pintool station (Wako, San Diego, CA). Following the compound and positive control transfer, 1uL agonist-stimulation mix containing 1nM Isoproterenol HCl, 100uM IBMX and 25uM Ro-20-1724 was added to each well of the assay plates using BioRAPTR Flying Reagent Dispenser (FRD, Beckman Coulter, Brea, CA). The assay plates were incubated at room temperature for 0.5hr. Then 2.5ul each d2-labled cAMP and anti-cAMP-cryptate solutions were added separately to each well of the assay plates using an FRD and the assay plates were incubated at room temperature for 1hr. The fluorescence signal was measured at two different wavelengths (665nm and 615nm) using an Envision plate reader (Perkin Elmer, Shelton, CT). Data were expressed as the ratio of 665 nm/615 nm.
Potency means the concentration at half of the fitted maximal effect.

Row | SMILES | Potency | activity change, negative = inhibition
1 | COc1cc2[nH]c(=O)[nH]c(=O)c2cc1OC | inactive | 
2 | CO/N=C(\C(=O)O)c1csc(NC(=O)CCl)n1 | inactive | 
3 | CCCCCCCCCCCCCCCC(=O)OC[C@H](O)[C@H]1OC(=O)C(O)=C1O | inactive | 
4 | COc1cc2c(N3CCN(C(=O)Nc4ccc(OC(C)C)cc4)CC3)ncnc2cc1OCCCN1CCCCC1 | inactive | 
5 | O=C(CN1CCN(Cc2ccc3c(c2)OCO3)CC1)N1c2ccccc2Sc2ccccc21 | inactive | 
6 | Cc1c(C)c2c(c(C)c1OC(=O)CCC(=O)OCCO)CC[C@@](C)(CCC[C@H](C)CCC[C@H](C)CCCC(C)C)O2 | inactive | 
7 | CN1CC(=O)N/C1=N/C(=O)Nc1cccc(Cl)c1 | inactive | 
8 | Cc1ccc2cccnc2c1 | inactive | 
9 | COc1ccc(C2C(=O)c3ccccc3C2=O)cc1 | inactive | 
10 | Cc1cc(C)cc([N+](=O)[O-])c1 | inactive | 
11 | COCC(=O)Nc1c(I)c(C(=O)NCC(O)CO)c(I)c(C(=O)N(C)CC(O)CO)c1I (stereo not given) | inactive | 
12 | Clc1cc(Cl)c(-c2c(Cl)c(Cl)cc(Cl)c2Cl)cc1Cl | inactive | 
13 | Cc1ccc(C(=O)c2ccccc2)cc1 | inactive | 
14 | CCCCCCCCCCCCOC(=O)c1ccc(O)cc1 | inactive | 
15 | O=C1O[C@@H]2[C@@H](O)[C@H](O)O[C@@H]2[C@H]1O | inactive | 
16 | O=C(OCCN1CCOCC1)c1cccnc1Nc1cccc(C(F)(F)F)c1 | inactive | 
17 | OC1CCCc2ccccc21 (stereo not given) | inactive | 
18 | CCCCCCC(CCCCCCCCCCC(=O)OCC(COC(C)=O)OC(C)=O)OC(C)=O (stereo not given) | inactive | 
19 | CC(C)CCCC(C)(C)O | inactive | 
20 | O=C(O)c1cc(-c2ccc(F)cc2F)ccc1O | inactive | 

Row | SMILES | Potency | activity change, negative = inhibition
21 | CCCCCCCCCCCCS(=O)(=O)Cl |  | -6.85% [at 19 µM]
22 | C#CC(O)CCCCC (stereo not given) | inactive | 
23 | CCO[Si](C)(CCCOCC1CO1)OCC (stereo not given) | inactive | 
24 | CCC(=O)O[C@]1(C(=O)COC)[C@@H](C)C[C@H]2[C@@H]3CCC4=CC(=O)C=C[C@]4(C)C3(F)[C@@H](O)C[C@@]21C (stereo not given in full) | inactive | 
25 | O=C(Nc1ccccc1)c1cc([N+](=O)[O-])ccc1Cl | inactive | 
26 | CCCN1C[C@H](CSC)C[C@@H]2c3cccc4[nH]cc(c34)C[C@H]21 | inactive | 
27 | N#Cc1ccc(CC(=O)c2cccc(C(F)(F)F)c2)cc1 | inactive | 
28 | CC[N+](C)(CC)CCOC(=O)C(O)(c1ccccc1)C1CCCCC1 (stereo not given) | inactive | 
29 | Nc1nc(-c2ccccc2)c(Br)c(=O)[nH]1 | inactive | 
30 | CCc1cccc(CC)c1 | inactive | 
31 | C/C=C\C/C=C/CCCCCCCCOC(C)=O | inactive | 
32 | CCCCC/C=C/CC1CC(=O)OC1=O (stereo not given) | inactive | 
33 | CCOCCn1c(C2CCN(CCc3ccc(C(C)(C)C(=O)O)cc3)CC2)nc2ccccc21 | inactive | 
34 | O=C(O)c1cccc(O)c1 | inactive | 
35 | CN(CCOc1ccc(NS(C)(=O)=O)cc1)CCc1ccc(NS(C)(=O)=O)cc1 | inactive | 
36 | CC(C)(C)NCC(O)COc1ccc(NC(=O)NC2CCCCC2)cc1 (stereo not given) | 4.73 µM (active) | 
37 | C=Cc1ccccc1C=C | inactive | 
38 | CCCCCCCCCCCC(=O)Cl | inactive | 
39 | COc1ccc(S(=O)(=O)N2c3ccc(Cl)cc3[C@@](O)(c3ccccc3Cl)[C@H]2C(=O)N2CCC[C@@H]2C(N)=O)cc1OC | inactive | 
40 | NC(=O)C(c1ccccc1)(c1ccccc1)[C@@H]1CCN(CCc2ccc3c(c2)CCO3)C1 | inactive | 
